This is part of a sample that, as a whole, favours compounds with a hit. Of some 79,000 tested, about 15% had one in any assay. Rule as the data show it: active = growth inhibition above about 70%; inactive = the rest. Where a SMILES comes first, the peptide text is derived from it. Bridges are numbered along the chain shown (N, C = ends). Roman numbers before positions name the chains, in order.
Legend:
[1] = NCI Yeast Anticancer Drug Screen. Data for the rad50 strain (AID 155);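 also: 0% = growth of vehicle-only cultures of the same strain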; conditions: S. cerevisiae rad50 strain growth inhibition; at 50.0 µM; active compounds read high
Procedure, shortened: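 Yeast carrying a defined DNA repair defect were exposed to test compounds, and growth was compared with vehicle-treated controls to give percent inhibition.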

[2] = NCI Yeast Anticancer Drug Screen. Data for the mec2-1 strain (AID 157); conditions: S. cerevisiae mec2-1 strain, at 50.0 µM, active compounds read high
Procedure, shortened: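 Readout is yeast growth inhibition, normalised to vehicle-treated controls, in the mec2-1 strain exposed to compound.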

[3] = NCI Yeast Anticancer Drug Screen. Data for the sgs1 mgt1 strain (AID 161);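 also: 0% = growth of cultures given vehicle only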; conditions: S. cerevisiae sgs1 mgt1 strain, at 50.0 µM, active compounds read high
Procedure, shortened: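 Growth of a repair-deficient yeast mutant was monitored after compound treatment and expressed as inhibition relative to vehicle-treated cultures.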

[4] = NCI Yeast Anticancer Drug Screen. Data for the cln2 rad14 strain (AID 165);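 also: 0% = growth equal to vehicle treated cultures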; conditions: S. cerevisiae cln2 rad14 strain, at 50.0 µM, active compounds read high
Procedure, shortened: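 Relative to vehicle controls, growth inhibition of compound-treated cln2 rad14 yeast was recorded.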

[5] = NCI Yeast Anticancer Drug Screen. Data for the bub3 strain (AID 167); conditions: S. cerevisiae bub3 mutant strain, at 50.0 µM, active compounds read high
Procedure, shortened: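 Compounds were applied to a genetically altered yeast strain carrying a cell-cycle control defect. Growth inhibition was scored against vehicle-treated controls.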

[6] = NCI Yeast Anticancer Drug Screen. Data for the mlh1 rad18 strain (AID 175); conditions: S. cerevisiae mlh1 rad18 strain growth inhibition; at 50.0 µM; active compounds read high
Procedure, shortened: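 Test agents were incubated with a yeast strain of defined genotype (DNA damage repair defect). Inhibition of growth was derived by comparison with vehicle-exposed cultures.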

Measured: growth inhibition

Cc1cc(O)c(C(C)C)cc1N=O
inactive: [1] 22.2% | [2] -7.25% | [3] 18.5% | [4] 16.6% | [5] -15.6% | [6] 6.35%

Nc1nc(N)c2[nH]cnc2n1 (tested in a mixture with another compound)
inactive: [1] -25.5% | [2] -17.1% | [3] -31.6% | [4] 11.3% | [5] -41.6% | [6] -12%

Cc1ccc(NC(=O)CSc2nnc(-c3ccc(N=Cc4ccc(Cl)cc4)cc3)o2)cc1
inactive: [1] 2.3% | [2] -36.9% | [3] 12.5% | [4] -59.8% | [5] -15.8% | [6] 18.6%

COc1nc(C(O)C2OC(C)(C)OCC2O)[nH]c1C#N (stereo unspecified)
inactive: [1] 6.05% | [2] 7% | [3] 7.75% | [4] 10.7% | [5] 2.35% | [6] 7.35%

Cc1cc(=O)n2c(n1)sc1ccc3ccccc3c12
inactive: [1] 12% | [2] -11.8% | [3] 3.1% | [4] 12.8% | [5] -12.8% | [6] 33.9%

COCC1OC(n2cc(C)c(=O)n(C)c2=O)CC1OC (stereo unspecified)
inactive: [1] 1.2% | [2] 7.2% | [3] 19.9% | [4] -7.15% | [5] 24.4% | [6] 8%

ClCC1CCN(Cc2ccccc2)CC1
inactive: [1] -4.5% | [2] 13.9% | [3] 6.7% | [4] -17.4% | [5] -10.5% | [6] 6.9%

Cc1ccc(S(=O)(=O)N/N=C(\C(=N/OCc2ccccc2)c2ccccc2)c2ccccc2)cc1
inactive: [1] 43.4% | [2] -3.75% | [3] 27.6% | [4] 14.8% | [5] 10.8% | [6] 9.65%

CCCCCCCCCCCCCCCCC(=O)O
inactive: [1] -12.9% | [2] -15.8% | [3] -22.6% | [4] -27.8% | [5] 16.8% | [6] -7.85%

CC(=O)c1ccc(Cl)c(-n2cccc2)c1
inactive: [1] 4.2% | [2] -12.1% | [3] 13% | [4] 17.6% | [5] 17.8% | [6] -0.45%

O=C(O)CCc1cccc2ccccc12
inactive: [1] 30.1% | [2] 10.8% | [3] 32.7% | [4] 14.4% | [5] 3.35% | [6] 35.3%

Cc1cc(NC(=O)NC(=O)c2ccccc2N(C)C)ccc1Oc1ncc(Br)cn1
inactive: [1] -14.6% | [2] -13.8% | [3] -13.3% | [4] 12.2% | [5] -3.4% | [6] -4.45%

Cc1c(C(=O)CSc2nc3ccccc3c(=O)n2-c2ccccc2)c(=O)n(-c2ccccc2)n1C
inactive: [1] -9.1% | [2] 0.45% | [3] -18.1% | [4] 37.7% | [5] -11.3% | [6] -12.9%

CC(C)NC(=O)C1CC2C=CC1C2 (stereo unspecified)
inactive: [1] 7.7% | [2] 1.3% | [3] 1.75% | [4] 3.25% | [5] -9.85% | [6] 14.8%

Brc1ccccc1-c1nc2ccccc2[nH]1
inactive: [1] 4.1% | [2] -4.4% | [3] 4% | [4] -63% | [5] -6.1% | [6] -2.55%

CC(C)CC(NC(=O)C(N)CSSCC(N)C(=O)NC(CC(C)C)C(=O)O)C(=O)O (stereo not drawn) (I: H-Cys-Leu-OH / II: H-Cys-Leu-OH; disulfide I:1-II:1; configuration not given here)
inactive: [1] -10.6% | [2] -6.85% | [3] -9.8% | [4] -23.1% | [5] -1.25% | [6] -6.9%

CC(=O)NC(CCCCNC(=O)OCc1ccccc1)C(=O)O (stereo unspecified)
inactive: [1] -22.9% | [2] -12.9% | [3] -22.6% | [4] 11.9% | [5] -12.8% | [6] -32.8%

CC(=O)c1sc(/N=C\c2c(O)c3ccccc3oc2=O)nc1C
inactive: [1] -53.5% | [2] -49.6% | [3] -40.2% | [4] -3.25% | [5] -36.2% | [6] -33.8%

Cc1cc(N=Nc2ccccc2)c2cccnc2c1N
inactive: [1] -3.85% | [2] -4.2% | [3] -7.5% | [4] 11.6% | [5] -5.15% | [6] 14.7%

CCOc1ccccc1NC(=S)NC1CCCCC1
inactive: [1] -8.65% | [2] -9.3% | [3] 3.7% | [4] -17.2% | [5] 25.1% | [6] -6.3%

Cc1cccc(-n2c(C)nc3[nH]cc(C)c3c2=N)c1
inactive: [1] 0.15% | [2] 0.65% | [3] 2.05% | [4] -21.9% | [5] 0.55% | [6] 11.1%

C=C(Br)CNC(=O)c1ccccc1
inactive: [1] 7.5% | [2] -3.45% | [3] -1.35% | [4] -39.4% | [5] 21.4% | [6] 5.2%

CSc1ccc(C(=O)c2ccc(SC)cc2)cc1
inactive: [1] 5.65% | [2] 15.8% | [3] 16.2% | [4] -12.8% | [5] -4.25% | [6] -17.2%

CC(C)OCCOCCO
inactive: [1] 7.65% | [2] -10.5% | [3] -4.85% | [4] -24.9% | [5] 10.1% | [6] -1.2%

Cc1cc(O)c(/C=N/C(=S)NCCc2ccccc2)c(=O)o1
inactive: [1] -4.35% | [2] -29.5% | [3] -9.5% | [4] 10.3% | [5] 6.55% | [6] -20.6%

CCOC(=O)c1csc(N)n1
inactive: [1] -24.5% | [2] 7.35% | [3] -15.1% | [4] -39.6% | [5] -9.7% | [6] -18.3%

Nc1ccc2ccc(NS(=O)(=O)N3CCCCC3)cc2c1
inactive: [1] 31.8% | [2] 46.9% | [3] 43.1% | [4] 52.6% | [5] 18.5% | [6] 50.9%

CCCCCCNCc1cc(CNCCCCCC)c(O)c(CNCCCCCC)c1
inactive: [1] 4.5% | [2] 15.4% | [3] 18.4% | [4] -2.4% | [5] 1.4% | [6] 29.6%

CCN(CC)c1ccc(C(C#N)(c2ccc(N(CC)Cc3cccc(S(=O)(=O)O)c3)cc2)c2ccc(N(CC)Cc3cccc(S(=O)(=O)O)c3)cc2)cc1
inactive: [1] -1% | [2] 8.15% | [3] 4.55% | [4] -7.7% | [5] -7.45% | [6] 29.6%

O=C(O)C#Cc1ccccc1[N+](=O)[O-]
inactive: [1] 21.1% | [2] 25.1% | [3] 11.3% | [4] -15.4% | [5] 14.9% | [6] 9.35%

CCc1cccc(CC)c1N(C(C)=O)C(C)=O
inactive: [1] 8.55% | [2] -1.3% | [3] -11.7% | [4] -8.85% | [5] 19.2% | [6] 3.2%

CC(=O)N(C(C)=O)C1=C(c2ccccc2)C(=O)c2ccccc21
inactive: [1] 13.2% | [2] 22.2% | [3] 14% | [4] -0.75% | [5] -2.95% | [6] 40.1%

Cc1ccc(S(=O)(=O)CCN2CCCC2)cc1
inactive: [1] -3.85% | [2] -14.7% | [3] -5.6% | [4] -47.2% | [5] 7.95% | [6] -9.55%

O=C(Nc1nccs1)c1c(O)nc2sccn2c1=O
inactive: [1] 8.7% | [2] -33% | [3] 18.9% | [4] 22.4% | [5] 14.8% | [6] -12.6%

COc1ccc(C2OC(=O)C(=O)C2=O)cc1OC (stereo unspecified)
inactive: [1] -25.9% | [2] -25.4% | [3] -8.45% | [4] -17.4% | [5] 8.7% | [6] -8.65%

CC(=O)Nc1ccc(Br)cc1
inactive: [1] 0.85% | [2] -5.6% | [3] -18.4% | [4] -34% | [5] -17.1% | [6] 0.1%

Cn1c(=O)c2[nH]c(SCCc3ccccc3)nc2n(C)c1=O
inactive: [1] 0.65% | [2] 0.05% | [3] 6.15% | [4] -39.1% | [5] 10.3% | [6] -2.75%

O=C(O)c1cccc(Br)c1
inactive: [1] 4.85% | [2] -19.1% | [3] -8.4% | [4] -38.2% | [5] -5.7% | [6] -5.5%

O=C1CCCc2ccc3c(c21)CC1(Cc2ccccc2C1)C3
inactive: [1] -7.05% | [2] -40.2% | [3] 8.65% | [4] -6% | [5] 4.05% | [6] -5.8%

CC(=O)COc1ccccc1
inactive: [1] -2.7% | [2] -10.5% | [3] 7.75% | [4] 6.45% | [5] -6.85% | [6] 15.4%

COc1cc2c(c(OC)c1OC)-c1ccc(SC)c(=O)cc1C(N=C(NC1OCC(OC(C)=O)C(OC(C)=O)C1OC(C)=O)SN(NC(=O)OCc1ccccc1)C(=O)OCc1ccccc1)CC2 (stereo unspecified)
inactive: [1] 5.6% | [2] 10.4% | [3] 24.4% | [4] -11.7% | [5] -1.55% | [6] 32.3%
